Experiments:
[1] = target: T1, Serine/threonine-protein kinase D2 (Homo sapiens) (UniProt Q9BZL6); conditions: at 1 µM;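 note: mean value of PRKD2 inhibition, from the GSK PKIS screening panel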
T1 sequence (whole entry): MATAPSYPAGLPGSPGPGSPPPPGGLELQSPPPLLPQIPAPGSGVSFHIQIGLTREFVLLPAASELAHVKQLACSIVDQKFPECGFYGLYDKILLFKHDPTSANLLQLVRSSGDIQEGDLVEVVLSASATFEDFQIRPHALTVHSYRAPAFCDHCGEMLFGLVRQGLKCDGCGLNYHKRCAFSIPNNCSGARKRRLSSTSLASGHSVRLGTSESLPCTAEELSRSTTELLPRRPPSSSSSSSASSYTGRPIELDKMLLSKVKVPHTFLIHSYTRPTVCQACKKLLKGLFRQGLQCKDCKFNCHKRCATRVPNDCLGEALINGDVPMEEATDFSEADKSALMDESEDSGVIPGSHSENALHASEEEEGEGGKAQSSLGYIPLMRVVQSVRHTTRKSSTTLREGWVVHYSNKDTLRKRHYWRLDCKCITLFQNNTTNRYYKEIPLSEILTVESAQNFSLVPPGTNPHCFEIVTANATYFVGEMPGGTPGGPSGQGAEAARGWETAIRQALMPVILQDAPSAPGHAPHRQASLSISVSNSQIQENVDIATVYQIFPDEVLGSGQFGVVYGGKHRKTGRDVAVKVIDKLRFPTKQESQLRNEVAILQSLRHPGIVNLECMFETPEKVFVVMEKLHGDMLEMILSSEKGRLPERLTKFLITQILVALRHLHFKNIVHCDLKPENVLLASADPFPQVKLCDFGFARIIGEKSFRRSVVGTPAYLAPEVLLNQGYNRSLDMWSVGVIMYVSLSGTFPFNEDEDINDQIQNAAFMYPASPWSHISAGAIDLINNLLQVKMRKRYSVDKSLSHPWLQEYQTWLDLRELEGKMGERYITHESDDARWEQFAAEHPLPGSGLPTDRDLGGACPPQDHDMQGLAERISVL

[2] = target: T2, Serine/threonine-protein kinase D3 (Homo sapiens) (UniProt O94806); conditions: at 0.1 µM
T2 sequence (whole entry): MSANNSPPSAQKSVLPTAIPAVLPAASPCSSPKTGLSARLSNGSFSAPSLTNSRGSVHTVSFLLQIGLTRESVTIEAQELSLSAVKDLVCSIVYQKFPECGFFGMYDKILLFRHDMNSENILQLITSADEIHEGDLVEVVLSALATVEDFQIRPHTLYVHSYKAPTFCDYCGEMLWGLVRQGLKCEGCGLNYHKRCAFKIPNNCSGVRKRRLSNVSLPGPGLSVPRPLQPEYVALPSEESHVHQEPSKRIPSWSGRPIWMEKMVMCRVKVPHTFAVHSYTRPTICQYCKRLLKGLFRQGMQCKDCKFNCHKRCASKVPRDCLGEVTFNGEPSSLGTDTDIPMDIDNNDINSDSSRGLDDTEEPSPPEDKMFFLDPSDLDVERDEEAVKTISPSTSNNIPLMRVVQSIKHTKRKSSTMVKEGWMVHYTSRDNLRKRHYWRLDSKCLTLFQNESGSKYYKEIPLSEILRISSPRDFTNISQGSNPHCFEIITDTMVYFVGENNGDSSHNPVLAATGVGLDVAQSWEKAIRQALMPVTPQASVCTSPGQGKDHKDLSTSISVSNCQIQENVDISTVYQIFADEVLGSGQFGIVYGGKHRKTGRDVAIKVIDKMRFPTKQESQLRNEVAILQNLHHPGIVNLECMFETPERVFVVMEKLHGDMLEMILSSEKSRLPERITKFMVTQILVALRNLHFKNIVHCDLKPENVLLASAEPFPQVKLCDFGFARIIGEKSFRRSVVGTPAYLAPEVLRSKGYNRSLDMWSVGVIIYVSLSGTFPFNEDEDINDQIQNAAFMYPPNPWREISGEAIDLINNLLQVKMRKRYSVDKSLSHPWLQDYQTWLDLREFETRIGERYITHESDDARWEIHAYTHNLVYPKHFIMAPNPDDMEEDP

[3] = target: T2, Serine/threonine-protein kinase D3 (Homo sapiens); conditions: at 1 µM
[4] = target: T3, cGMP-dependent protein kinase 1 (Homo sapiens) (UniProt Q13976); conditions: at 0.1 µM
T3 sequence (whole entry): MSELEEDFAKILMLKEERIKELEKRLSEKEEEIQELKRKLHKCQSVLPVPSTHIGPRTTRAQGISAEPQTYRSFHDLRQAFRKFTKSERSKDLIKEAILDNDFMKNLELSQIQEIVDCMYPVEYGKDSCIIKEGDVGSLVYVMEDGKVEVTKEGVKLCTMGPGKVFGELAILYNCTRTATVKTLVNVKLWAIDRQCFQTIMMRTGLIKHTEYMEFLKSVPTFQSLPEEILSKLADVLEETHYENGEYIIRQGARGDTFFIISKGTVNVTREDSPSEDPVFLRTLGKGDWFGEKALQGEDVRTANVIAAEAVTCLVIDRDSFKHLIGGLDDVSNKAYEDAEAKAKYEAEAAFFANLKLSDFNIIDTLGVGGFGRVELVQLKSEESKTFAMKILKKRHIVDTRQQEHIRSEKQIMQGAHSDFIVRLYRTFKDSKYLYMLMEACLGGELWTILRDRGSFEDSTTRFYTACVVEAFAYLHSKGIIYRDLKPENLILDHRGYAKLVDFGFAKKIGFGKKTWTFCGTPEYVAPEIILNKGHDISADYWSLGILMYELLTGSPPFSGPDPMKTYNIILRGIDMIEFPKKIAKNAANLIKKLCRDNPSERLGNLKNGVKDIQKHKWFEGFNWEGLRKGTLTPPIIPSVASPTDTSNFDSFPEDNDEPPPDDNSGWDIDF

[5] = target: T3, cGMP-dependent protein kinase 1 (Homo sapiens); conditions: at 1 µM
[6] = target: T4, cGMP-dependent protein kinase 2 (Homo sapiens) (UniProt Q13237); conditions: at 0.1 µM
T4 sequence (whole entry): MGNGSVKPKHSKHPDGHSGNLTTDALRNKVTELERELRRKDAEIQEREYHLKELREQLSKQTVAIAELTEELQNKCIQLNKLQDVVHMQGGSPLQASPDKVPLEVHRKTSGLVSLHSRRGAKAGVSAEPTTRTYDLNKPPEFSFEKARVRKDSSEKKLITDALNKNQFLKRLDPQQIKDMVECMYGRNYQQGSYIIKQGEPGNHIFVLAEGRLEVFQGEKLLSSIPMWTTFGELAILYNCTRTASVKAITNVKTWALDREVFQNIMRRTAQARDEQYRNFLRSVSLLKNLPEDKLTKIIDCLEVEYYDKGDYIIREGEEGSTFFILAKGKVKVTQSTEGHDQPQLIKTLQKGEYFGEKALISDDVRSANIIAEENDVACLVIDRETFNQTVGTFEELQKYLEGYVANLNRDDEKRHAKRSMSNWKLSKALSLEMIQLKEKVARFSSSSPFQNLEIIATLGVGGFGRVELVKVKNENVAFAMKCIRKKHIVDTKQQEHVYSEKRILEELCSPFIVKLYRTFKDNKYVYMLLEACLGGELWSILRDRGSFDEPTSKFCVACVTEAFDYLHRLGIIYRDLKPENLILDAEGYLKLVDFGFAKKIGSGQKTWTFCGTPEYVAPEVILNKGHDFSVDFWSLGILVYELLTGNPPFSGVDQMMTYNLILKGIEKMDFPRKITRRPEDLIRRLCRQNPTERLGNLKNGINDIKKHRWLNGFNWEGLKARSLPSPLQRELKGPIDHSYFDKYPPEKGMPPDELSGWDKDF

[7] = target: T4, cGMP-dependent protein kinase 2 (Homo sapiens); conditions: at 1 µM
[8] = target: T5, cAMP-dependent protein kinase catalytic subunit PRKX (Homo sapiens) (UniProt P51817); conditions: at 0.1 µM
T5 sequence (whole entry): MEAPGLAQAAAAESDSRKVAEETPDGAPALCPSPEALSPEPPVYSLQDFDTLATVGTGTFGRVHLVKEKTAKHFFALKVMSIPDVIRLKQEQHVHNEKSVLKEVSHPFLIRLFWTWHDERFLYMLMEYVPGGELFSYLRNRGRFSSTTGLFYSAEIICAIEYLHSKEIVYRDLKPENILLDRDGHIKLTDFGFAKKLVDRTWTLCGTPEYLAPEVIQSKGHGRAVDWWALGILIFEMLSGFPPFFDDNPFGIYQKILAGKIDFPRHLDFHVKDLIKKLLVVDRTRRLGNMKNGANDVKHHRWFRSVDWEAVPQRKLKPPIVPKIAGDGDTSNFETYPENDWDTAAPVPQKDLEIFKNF

[9] = target: T5, cAMP-dependent protein kinase catalytic subunit PRKX (Homo sapiens); conditions: at 1 µM
[10] = target: Rho-associated protein kinase 1 (Homo sapiens) (UniProt Q13464); conditions: at 0.1 µM;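 note: values are mean percent inhibition of ROCK1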
Rho-associated protein kinase 1 (Homo sapiens), sequence (Q13464 2-1354 limits assumed): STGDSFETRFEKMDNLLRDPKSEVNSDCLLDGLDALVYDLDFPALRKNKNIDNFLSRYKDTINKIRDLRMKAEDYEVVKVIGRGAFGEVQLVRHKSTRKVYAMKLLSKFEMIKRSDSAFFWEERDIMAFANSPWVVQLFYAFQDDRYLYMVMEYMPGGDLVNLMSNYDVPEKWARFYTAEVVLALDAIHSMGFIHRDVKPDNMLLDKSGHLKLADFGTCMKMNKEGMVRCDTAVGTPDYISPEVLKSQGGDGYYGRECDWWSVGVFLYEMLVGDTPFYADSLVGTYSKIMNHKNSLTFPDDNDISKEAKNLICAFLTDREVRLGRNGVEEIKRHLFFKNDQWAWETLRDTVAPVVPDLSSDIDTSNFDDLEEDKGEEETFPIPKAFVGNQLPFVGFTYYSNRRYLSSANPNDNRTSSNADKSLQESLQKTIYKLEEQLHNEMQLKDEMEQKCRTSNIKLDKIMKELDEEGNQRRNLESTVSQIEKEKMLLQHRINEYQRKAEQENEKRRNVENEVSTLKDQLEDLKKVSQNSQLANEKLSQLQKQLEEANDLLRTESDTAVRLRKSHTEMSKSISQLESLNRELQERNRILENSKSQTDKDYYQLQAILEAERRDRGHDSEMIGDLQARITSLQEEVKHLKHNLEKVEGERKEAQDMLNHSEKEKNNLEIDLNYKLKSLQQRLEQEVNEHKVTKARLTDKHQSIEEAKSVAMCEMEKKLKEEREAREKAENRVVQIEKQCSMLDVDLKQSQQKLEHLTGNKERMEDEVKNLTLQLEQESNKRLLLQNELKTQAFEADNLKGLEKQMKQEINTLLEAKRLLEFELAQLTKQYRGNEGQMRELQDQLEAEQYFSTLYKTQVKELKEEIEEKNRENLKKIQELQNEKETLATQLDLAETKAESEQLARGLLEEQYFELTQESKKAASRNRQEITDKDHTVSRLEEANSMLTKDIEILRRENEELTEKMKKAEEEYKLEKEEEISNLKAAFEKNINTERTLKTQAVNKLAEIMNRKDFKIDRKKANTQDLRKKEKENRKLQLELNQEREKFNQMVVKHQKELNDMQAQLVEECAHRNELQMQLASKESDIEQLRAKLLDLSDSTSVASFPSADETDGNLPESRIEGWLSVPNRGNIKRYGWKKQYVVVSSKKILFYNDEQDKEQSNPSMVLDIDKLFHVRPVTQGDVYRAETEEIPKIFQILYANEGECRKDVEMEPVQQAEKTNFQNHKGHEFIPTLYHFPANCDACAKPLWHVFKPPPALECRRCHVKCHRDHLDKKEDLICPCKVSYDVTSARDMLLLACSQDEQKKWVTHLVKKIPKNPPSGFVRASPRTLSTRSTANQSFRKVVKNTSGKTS

SMILES | inhibition [1] [%] | inhibition [2] [%] | inhibition [3] [%] | inhibition [4] [%] | inhibition [5] [%] | inhibition [6] [%] | inhibition [7] [%] | inhibition [8] [%] | inhibition [9] [%] | inhibition [10] [%]
O=C(Nc1ccc(Oc2ccc3[nH]c(NC(=O)c4ccco4)nc3c2)cc1)Nc1cc(C(F)(F)F)ccc1F | -1.48 | -3.15 | -1.16 | 1.18 | 4.28 | 1.74 | 4.38 | 4 | 4.61 | 3.36
CCS(=O)(=O)c1ccc(OC)c(Nc2nccc(N(C)c3ccc4c(C)n[nH]c4c3)n2)c1 | 3.25 | 4.79 | 4.86 | 4.43 | 2.44 | 2.68 | 3.13 | 2.11 | 2.47 | 1.77
NS(=O)(=O)c1cccc(Nc2cc(-c3ccc(F)cc3)n[nH]2)c1 | 3.29 | 2.9 | 3.78 | 2.36 | 5.63 | 4.45 | 6.86 | 6.02 | 9.4 | 1.22
COC(=O)Nc1nc2cc(Oc3ccc(NC(=O)Nc4cccc(Br)c4)cc3)ccc2[nH]1 | 4.58 | 2.07 | 3.88 | 1.83 | 2.02 | 0.8 | 2.14 | 1.95 | 1.14 | 2.54
COC(=O)c1ccc2c(c1)C(=Cc1cc(Br)c(O)c(Br)c1)C(=O)N2 | 3.79 | 4.47 | 5.87 | 2.45 | 5.8 | 1.59 | 6.29 | 1.47 | 1.86 | 2.01
COc1cccc(-n2nc(C)c3c(N/N=C(\C)c4ccncc4)ncnc32)c1 | -1.17 | -0.64 | 0.59 | 0.03 | 0.55 | 0.35 | -0.19 | -0.2 | -1.17 | -1.53
Cc1ccc2c(-c3ccnc(Nc4cccc(C(F)(F)F)c4)n3)c(-c3ccccc3)nn2n1 | 56.8 | 11.6 | 51.5 | 3.11 | 5.07 | 3.26 | 4.35 | 2.65 | 2.54 | 3.08
C[C@@H](Oc1cc(-n2cnc3ccc(OC[C@@H](O)CO)cc32)sc1C(N)=O)c1ccccc1Cl | 1.51 | -1.65 | 0.06 | -2.27 | -0.2 | -0.02 | -0.19 | -1.09 | -8.23 | 0.14
O=C1Nc2ccccc2/C1=C/Nc1ccc2[nH]c(=O)[nH]c2c1 | 14 | 5.54 | 11.7 | 1.49 | 6.34 | 3.41 | 13.8 | 2.23 | 8.47 | 0.24

From ChEMBL document CHEMBL1961873, “Compounds: GSK PKIS; Assays: Nanosyn kinase panel” (2012)
